The subject of the assay is FaDu. The assay can be described thus: mitochondrial oxygen consumption rate normalised to cell number, Z score vs plate DMSO wells; higher = higher oxygen consumption (negative = OCR reduction). The settings on record: treatment time 24 h, assay medium: 5 mM glucose, 5 mM pyruvate, 4 mM glutamine. Here is the method: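 Secondary screen: FaDu cells were incubated 24 h with the top 130 primary hits at 0.08, 0.4, 2 or 10 uM. Mitochondrial-specific OCR (basal minus antimycin A) was measured on a Seahorse XF96 in medium with 5 mM glucose, 5 mM pyruvate and 4 mM glutamine and normalised to Hoechst cell number. OCR score = (OCR - mean of plate DMSO wells) / SD of plate DMSO wells. Three repeats.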

± gives the standard deviation of the averaged measurements.
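Note: compound exposure in DMEM (4 mM L-glutamine, 5 mM glucose), antimycin A injected at 2 µM after the basal reading and its residual OCR subtracted from basal.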

For `CCN(CC)C(=O)c1cccnc1`, the “mitochondrial oxygen consumption rate normalised” value reads like this: (0.08 µM) 0.606 ± 0.97; (0.4 µM) -0.942 ± 0.098; (2 µM) -1.02 ± 1.1; (10 µM) -1.48 ± 0.69.
The corresponding values for `O=C(Nc1ccc([N+](=O)[O-])cc1Cl)c1cc(Cl)ccc1O` are -1.26 ± 1.4, -0.286 ± 0.41, 0.259 ± 0.76 and -12.5 ± 0.17.
The corresponding values for `COc1cc(O)c(C(=O)c2ccccc2)cc1S(=O)(=O)O` are 0.104 ± 1.6, 1.17 ± 0.81, -0.346 ± 2.5 and -1.77 ± 1.
The corresponding values for `COc1ccc2cc3[n+](cc2c1OC)CCc1cc2c(cc1-3)OCO2` are -0.246 ± 0.98, -0.535 ± 0.76, -6.29 ± 0.22 and -13.55 ± 0.13.
`CCN(CC)CCOC(=O)C(c1ccccc1)C1CCCCC1` (stereo not drawn): the “mitochondrial oxygen consumption rate normalised” value by setting is: (0.08 µM) 0.349 ± 1.2; (0.4 µM) 1.06 ± 1; (2 µM) 1.23 ± 0.9; (10 µM) 1.37 ± 1.6.
For `CC(=O)O[C@H]1C[C@@]2(C)[C@@H](C[C@@H](O)[C@H]3[C@@]4(C)CC[C@@H](O)[C@@H](C)[C@@H]4CC[C@@]32C)/C1=C(\CCC=C(C)C)C(=O)O` the same measures were 0.246 ± 2.1, -0.851 ± 1.9, 0.0549 ± 0.78 and -0.138 ± 1.1.
For the compound `CCCCCCCCCCCCCCCCCCCCCCO`, the “mitochondrial oxygen consumption rate normalised” value by setting is: (0.08 µM) 0.402 ± 1.5; (0.4 µM) 0.592 ± 1.3; (2 µM) 0.538 ± 0.35; (10 µM) -0.999 ± 1.9.
Regarding `Nc1c2ccccc2nc2ccccc12`, the “mitochondrial oxygen consumption rate normalised” value runs as follows: (0.08 µM) -1.04 ± 0.95; (0.4 µM) -0.393 ± 0.47; (2 µM) -2.4 ± 0.075; (10 µM) -9.41 ± 0.65.
The corresponding values for `Cc1cc(=O)[nH]c(=S)[nH]1` are -1.18 ± 0.93, -0.337 ± 0.83, -1.08 ± 0.99 and 0.503 ± 0.66.
For the compound `CCC(C)n1ncn(-c2ccc(N3CCN(c4ccc(OCC5COC(Cn6cncn6)(c6ccc(Cl)cc6Cl)O5)cc4)CC3)cc2)c1=O` (stereo not drawn), the “mitochondrial oxygen consumption rate normalised” value (0.08 µM) amounted to 0.265 ± 1.4, the “mitochondrial oxygen consumption rate normalised” value (0.4 µM) is 1.4 ± 0.68, the “mitochondrial oxygen consumption rate normalised” value (2 µM) was -0.554 ± 1.1 and the “mitochondrial oxygen consumption rate normalised” value (10 µM) was -4.35 ± 1.6.
For `CCc1c2c(nc3ccc(OC(=O)N4CCC(N5CCCCC5)CC4)cc13)-c1cc3c(c(=O)n1C2)COC(=O)[C@]3(O)CC` the same measures were 0.871 ± 0.77, 1.67 ± 1.4, 1.27 ± 0.31 and -4.72 ± 1.
With `O=C1C(O)=C([C@H]2CC[C@H](c3ccc(Cl)cc3)CC2)C(=O)c2ccccc21`, the “mitochondrial oxygen consumption rate normalised” value was -0.607 ± 2.4 (0.08 µM), 1.63 ± 1.6 (0.4 µM), -0.111 ± 2.5 (2 µM) and -3.55 ± 2.2 (10 µM).
For `CN(C)CCCN1c2ccccc2CCc2ccccc21` the same measures were -0.638 ± 1.5, -0.388 ± 0.95, -0.981 ± 1.9 and -0.576 ± 1.4.
The corresponding values for `CCOC(=O)CCC(=O)O[C@H]1[C@H](O[C@@H]2[C@@H](C)[C@H](O[C@H]3C[C@@](C)(OC)[C@@H](O)[C@H](C)O3)[C@@H](C)C(=O)O[C@H](CC)[C@@](C)(O)[C@H](O)[C@@H](C)C(=O)[C@H](C)C[C@@]2(C)O)O[C@H](C)C[C@@H]1N(C)C` are -0.00592 ± 1.6, 0.83 ± 0.89, -0.161 ± 1.9 and 1.22 ± 0.77.
The corresponding values for `N=C(N)NC(=N)NCCc1ccccc1` are 0.684 ± 1.6, 0.605 ± 0.9, -0.479 ± 0.84 and -5.11 ± 1.6.
For the compound `COc1cc(NS(C)(=O)=O)ccc1Nc1c2ccccc2nc2ccccc12`, the “mitochondrial oxygen consumption rate normalised” value (0.08 µM) was -0.738 ± 1.7, the “mitochondrial oxygen consumption rate normalised” value (0.4 µM) came to 1.51 ± 1.1, the “mitochondrial oxygen consumption rate normalised” value (2 µM) was -1.58 ± 0.81 and the “mitochondrial oxygen consumption rate normalised” value (10 µM) is -5.19 ± 1.7.
`Nc1ncn([C@@H]2O[C@H](CO)[C@@H](O)[C@H]2O)c(=O)n1`: the “mitochondrial oxygen consumption rate normalised” value runs as follows: (0.08 µM) -0.369 ± 1.5; (0.4 µM) 1.15 ± 0.3; (2 µM) -1.48 ± 1.4; (10 µM) -2.3 ± 1.5.
The corresponding values for `S=c1[nH]cnc2nc[nH]c12` are 0.147 ± 1.5, 0.888 ± 1.4, -2.8 ± 1.2 and -2.54 ± 0.98.
`CCN(CC)CCCC(C)Nc1ccnc2cc(Cl)ccc12` (stereo not drawn): the “mitochondrial oxygen consumption rate normalised” value (0.08 µM) was found to be 0.223 ± 1.1, the “mitochondrial oxygen consumption rate normalised” value (0.4 µM) amounted to 1.56 ± 0.35, the “mitochondrial oxygen consumption rate normalised” value (2 µM) was -0.792 ± 0.8 and the “mitochondrial oxygen consumption rate normalised” value (10 µM) was found to be 0.482 ± 1.1.
For `CO[C@H](C(=O)[C@@H](O)[C@@H](C)O)[C@@H]1Cc2cc3cc(O[C@H]4C[C@@H](O[C@@H]5C[C@@H](O)[C@H](O)[C@@H](C)O5)[C@H](O)[C@@H](C)O4)c(C)c(O)c3c(O)c2C(=O)[C@H]1O[C@H]1C[C@@H](O[C@@H]2C[C@@H](O)[C@@H](O[C@@H]3C[C@](C)(O)[C@H](O)[C@@H](C)O3)[C@@H](C)O2)[C@H](O)[C@@H](C)O1`, the “mitochondrial oxygen consumption rate normalised” value (0.08 µM) is -4.64 ± 1.4, the “mitochondrial oxygen consumption rate normalised” value (0.4 µM) is -7.12 ± 0.33, the “mitochondrial oxygen consumption rate normalised” value (2 µM) was -7.79 ± 0.54 and the “mitochondrial oxygen consumption rate normalised” value (10 µM) is -8.14 ± 0.52.
In the case of `COc1ccc2c(c1)c(CC(=O)O)c(C)n2C(=O)c1ccc(Cl)cc1`, the “mitochondrial oxygen consumption rate normalised” value by setting is: (0.08 µM) -1.16 ± 1.6; (0.4 µM) -0.0955 ± 0.33; (2 µM) 0.286 ± 1.6; (10 µM) -0.792 ± 1.6.
On to `CC(C)OC(=O)C(C)(C)Oc1ccc(C(=O)c2ccc(Cl)cc2)cc1`, for which the “mitochondrial oxygen consumption rate normalised” value runs as follows: (0.08 µM) -0.014 ± 0.66; (0.4 µM) 1.08 ± 0.7; (2 µM) 0.455 ± 1.1; (10 µM) -2.82 ± 2.6.
The corresponding values for `Cc1cc(N)c2ccccc2[n+]1CCCCCCCCCC[n+]1c(C)cc(N)c2ccccc21` are 0.324 ± 0.65, 0.622 ± 0.8, -4.67 ± 2.1 and -7.52 ± 1.4.
Regarding `Cc1cc(C(C)(C)CC(C)(C)C)ccc1OCCOCC[N+](C)(C)Cc1ccccc1`, the “mitochondrial oxygen consumption rate normalised” value reads like this: (0.08 µM) -1.05 ± 0.63; (0.4 µM) 0.588 ± 0.44; (2 µM) -5.29 ± 1.2; (10 µM) -12.6 ± 0.23.
For `CC(=O)Oc1ccccc1C(=O)Nc1ncc([N+](=O)[O-])s1` the same measures were 0.233 ± 1.2, 1.38 ± 0.59, 1.82 ± 0.7 and 1.49 ± 1.2.
On to `CCCCCCCCNC(C)C(O)c1ccc(SC(C)C)cc1` (stereo not drawn), for which the “mitochondrial oxygen consumption rate normalised” value was 0.0353 ± 1.1 (0.08 µM), -0.376 ± 0.59 (0.4 µM), 0.293 ± 1.8 (2 µM) and -7.88 ± 0.64 (10 µM).
For `CC[n+]1c(-c2ccccc2)c2cc(N)ccc2c2ccc(N)cc21` the same measures were -0.559 ± 1.1, -1.04 ± 0.79, -3.43 ± 2.4 and -6.28 ± 1.8.

Source of the values: the supplement of paper PMC4962491.
